Measurements from PubChem BioAssay AID1159580 (chemical genetic matrix, 2015).
Where “and” joins values, the source holds several entries; their conditions need not be identical. Equal entries are not always repeated. Among all 5,500 compounds or so, about 2,000 (36%) were called active. Inconclusive results (about 18%) are left out. Rule as the data show it: active = normalized growth mostly below about 0.91 (no sharp cut-off); inconclusive = no clear call, values can overlap the other calls; inactive = mostly above about 0.92. Some of the results follow.

Assay: chemical genetic growth profiling, strain panel (AID 1159580);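 also: tested at 20 µM; growth read once vehicle control cultures reached saturation at 30 °C; 1 = growth at the plate median or of vehicle wells; lower values mean less growth of the strain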
Settings: growth OD

Measured: normalized growth

CCC(C)C(=O)OC1[C@@H]2CC3=C4CC(=O)O[C@@H](c5ccoc5)[C@]4(C)CCC3[C@@](C)(C2=O)[C@@H](CC(=O)OC)C1(C)C (stereo partly specified)
inactive: S. cerevisiae deletion strains, locus YAL021C, strain ccr4, stronger effect = lower value 1.02 | S. cerevisiae deletion strains, locus YAL026C, strain drs2, stronger effect = lower value 1.01 | S. cerevisiae deletion strains, locus YAL030W, strain snc1, stronger effect = lower value 1.01 | S. cerevisiae deletion strains, locus YBL061C, strain skt5, stronger effect = lower value 1.01 | S. cerevisiae deletion strains, locus YBR009C, strain hhf1, stronger effect = lower value 1.01 | S. cerevisiae deletion strains, locus YBR021W, strain FUR4, stronger effect = lower value 1 | S. cerevisiae deletion strains, locus YBR023C, strain chs3, stronger effect = lower value 1 | S. cerevisiae deletion strains, locus YBR171W, strain sec66, stronger effect = lower value 1.01 | S. cerevisiae deletion strains, locus YBR229C, strain ROT2, stronger effect = lower value 0.999 | S. cerevisiae deletion strains, locus YBR231C, strain swc5, stronger effect = lower value 1.01 | S. cerevisiae deletion strains, locus YBR279W, strain paf1, stronger effect = lower value 1.01 | S. cerevisiae deletion strains, locus YCL011C, strain gbp2, stronger effect = lower value 1.01 | S. cerevisiae deletion strains, locus YCL016C, strain dcc1, stronger effect = lower value 1.01 | S. cerevisiae deletion strains, locus YCL029C, strain bik1, stronger effect = lower value 1 | S. cerevisiae deletion strains, locus YCL061C, strain MRC1, stronger effect = lower value 1 | S. cerevisiae deletion strains, locus YCL069W, strain vba3, stronger effect = lower value 1.02 | S. cerevisiae deletion strains, locus YCR088W, strain abp1, stronger effect = lower value 1 | S. cerevisiae deletion strains, locus YDL005C, strain med2, stronger effect = lower value 1 | S. cerevisiae deletion strains, locus YDL035C, strain GPR1, stronger effect = lower value 0.987 | S. cerevisiae deletion strains, locus YDL040C, strain nat1, stronger effect = lower value 0.991 | S. cerevisiae deletion strains, locus YDL074C, strain BRE1, stronger effect = lower value 1.01 | S. cerevisiae deletion strains, locus YDL101C, strain DUN1, stronger effect = lower value 1.02 | S. cerevisiae deletion strains, locus YDL185W, strain tfp1, stronger effect = lower value 1.01 | S. cerevisiae deletion strains, locus YDL192W, strain arf1, stronger effect = lower value 0.994 | S. cerevisiae deletion strains, locus YDR001C, strain nth1, stronger effect = lower value 1 | S. cerevisiae deletion strains, locus YDR069C, strain doa4, stronger effect = lower value 0.992 | S. cerevisiae deletion strains, locus YDR101C, strain arx1, stronger effect = lower value 0.991 | S. cerevisiae deletion strains, locus YDR137W, strain rgp1, stronger effect = lower value 0.961 | S. cerevisiae deletion strains, locus YDR159W, strain sac3, stronger effect = lower value 0.998 | S. cerevisiae deletion strains, locus YDR162C, strain NBP2, stronger effect = lower value 0.995 | S. cerevisiae deletion strains, locus YDR195W, strain ref2 0.987 | S. cerevisiae deletion strains, locus YDR297W, strain sur2, stronger effect = lower value 1.01 | S. cerevisiae deletion strains, locus YDR318W, strain mcm21, stronger effect = lower value 1 | S. cerevisiae deletion strains, locus YDR334W, strain swr1, stronger effect = lower value 1 | S. cerevisiae deletion strains, locus YDR335W, strain msn5, stronger effect = lower value 1.01 | S. cerevisiae deletion strains, locus YDR388W, stronger effect = lower value 1.01 | S. cerevisiae deletion strains, locus YDR392W, strain spt3, stronger effect = lower value 0.979 | S. cerevisiae deletion strains, locus YDR502C, strain sam2, stronger effect = lower value 1.02 | S. cerevisiae deletion strains, locus YEL003W, strain gim4, stronger effect = lower value 1.01 | S. cerevisiae deletion strains, locus YEL037C, strain rad23, stronger effect = lower value 1.01 | S. cerevisiae deletion strains, locus YEL061C, strain CIN8 (second series), stronger effect = lower value 1.01 | S. cerevisiae deletion strains, locus YER015W, strain faa2, stronger effect = lower value 0.999 | S. cerevisiae deletion strains, locus YER016W, strain bim1, stronger effect = lower value 0.999 | S. cerevisiae deletion strains, locus YER110C, stronger effect = lower value 1.02 | S. cerevisiae deletion strains, locus YER111C, strain swi4, stronger effect = lower value 0.99 | S. cerevisiae deletion strains, locus YER155C, strain BEM2 (second series), stronger effect = lower value 1.01 | S. cerevisiae deletion strains, locus YER155C, strain BEM2, stronger effect = lower value 1.01 | S. cerevisiae deletion strains, locus YER167W, strain BCK2, stronger effect = lower value 1 | S. cerevisiae deletion strains, locus YFR010W, strain ubp6, stronger effect = lower value 1.02 | S. cerevisiae deletion strains, locus YGL078C, strain dbp3, stronger effect = lower value 1.02 | S. cerevisiae deletion strains, locus YGL086W, strain mad1, stronger effect = lower value 1 | S. cerevisiae deletion strains, locus YGL167C, strain pmr1, stronger effect = lower value 1.01 | S. cerevisiae deletion strains, locus YGL173C, strain kem1, stronger effect = lower value 1 | S. cerevisiae deletion strains, locus YGL227W, strain vid30, stronger effect = lower value 0.999 | S. cerevisiae deletion strains, locus YGL240W, strain doc1, stronger effect = lower value 0.989 | S. cerevisiae deletion strains, locus YGL248W, strain PDE1, stronger effect = lower value 1.01 | S. cerevisiae deletion strains, locus YGL253W, strain hxk2, stronger effect = lower value 1.03 | S. cerevisiae deletion strains, locus YGR078C, strain PAC10, stronger effect = lower value 1.02 | S. cerevisiae deletion strains, locus YGR135W, strain pre9, stronger effect = lower value 1.04 | S. cerevisiae deletion strains, locus YGR229C, strain SMI1, stronger effect = lower value 0.982 | S. cerevisiae deletion strains, locus YGR252W, strain gcn5, stronger effect = lower value 1.02 | S. cerevisiae deletion strains, locus YHR013C, strain ard1, stronger effect = lower value 1.01 | S. cerevisiae deletion strains, locus YHR027C, strain rpn1, stronger effect = lower value 0.994 | S. cerevisiae deletion strains, locus YHR030C, strain SLT2, stronger effect = lower value 0.959 | S. cerevisiae deletion strains, locus YHR079C, strain IRE1 (second series), stronger effect = lower value 1.01 | S. cerevisiae deletion strains, locus YHR079C, strain IRE1, stronger effect = lower value 0.95 | S. cerevisiae deletion strains, locus YHR094C, strain hxt1, stronger effect = lower value 1 | S. cerevisiae deletion strains, locus YHR129C, strain ARP1, stronger effect = lower value 1.01 | S. cerevisiae deletion strains, locus YHR142W, strain chs7, stronger effect = lower value 1.04 | S. cerevisiae deletion strains, locus YHR200W, strain rpn10, stronger effect = lower value 1 | S. cerevisiae deletion strains, locus YIL066C, strain RNR3, stronger effect = lower value 0.998 | S. cerevisiae deletion strains, locus YIL073C, strain SPO22, stronger effect = lower value 1.06 | S. cerevisiae deletion strains, locus YIL125W, strain kgd1, stronger effect = lower value 0.998 | S. cerevisiae deletion strains, locus YIR030C, strain dcg1, stronger effect = lower value 1 | S. cerevisiae deletion strains, locus YJL092W, strain hpr5, stronger effect = lower value 1 | S. cerevisiae deletion strains, locus YJL095W, strain BCK1 (second series), stronger effect = lower value 1 | S. cerevisiae deletion strains, locus YJL095W, strain BCK1, stronger effect = lower value 1.04 and 0.958 | S. cerevisiae deletion strains, locus YJL115W, strain asf1, stronger effect = lower value 1 | S. cerevisiae deletion strains, locus YJL129C, strain trk1, stronger effect = lower value 1.01 | S. cerevisiae deletion strains, locus YJL134W, strain LCB3, stronger effect = lower value 1 | S. cerevisiae deletion strains, locus YJL154C, strain vps35, stronger effect = lower value 1 | S. cerevisiae deletion strains, locus YJL164C, strain tpk1, stronger effect = lower value 1.02 | S. cerevisiae deletion strains, locus YJL166W, strain qcr8, stronger effect = lower value 1.01 | S. cerevisiae deletion strains, locus YJL168C, strain set2, stronger effect = lower value 1.01 | S. cerevisiae deletion strains, locus YJL187C, strain SWE1 (second series), stronger effect = lower value 1.03 | S. cerevisiae deletion strains, locus YJL187C, strain SWE1, stronger effect = lower value 1.01 | S. cerevisiae deletion strains, locus YJR066W, strain TOR1, stronger effect = lower value 0.91 | S. cerevisiae deletion strains, locus YJR075W, strain HOC1, stronger effect = lower value 1.01 | S. cerevisiae deletion strains, locus YKL009W, strain mrt4, stronger effect = lower value 0.965 | S. cerevisiae deletion strains, locus YKL068W, stronger effect = lower value 0.999 | S. cerevisiae deletion strains, locus YKL085W, strain MDH1 (second series), stronger effect = lower value 0.988 | S. cerevisiae deletion strains, locus YKL085W, strain MDH1, stronger effect = lower value 0.988 | S. cerevisiae deletion strains, locus YKL160W, strain elf1, stronger effect = lower value 1.01 | S. cerevisiae deletion strains, locus YKR001C, strain vps1, stronger effect = lower value 1.01 | S. cerevisiae deletion strains, locus YKR026C, strain gcn3, stronger effect = lower value 1.01 | S. cerevisiae deletion strains, locus YKR091W, strain srl3, stronger effect = lower value 1 | S. cerevisiae deletion strains, locus YLL001W, strain dnm1, stronger effect = lower value 1.01 | S. cerevisiae deletion strains, locus YLL026W, stronger effect = lower value 1 | S. cerevisiae deletion strains, locus YLL041C, strain sdh2, stronger effect = lower value 1.01 | S. cerevisiae deletion strains, locus YLR027C, strain aat2, stronger effect = lower value 1.02 | S. cerevisiae deletion strains, locus YLR039C, strain RIC1, stronger effect = lower value 0.974 | S. cerevisiae deletion strains, locus YLR058C, strain SHM2, stronger effect = lower value 1.01 | S. cerevisiae deletion strains, locus YLR102C, strain apc9, stronger effect = lower value 1 | S. cerevisiae deletion strains, locus YLR113W, strain HOG1, stronger effect = lower value 1.03 | S. cerevisiae deletion strains, locus YLR221C, strain rsa3, stronger effect = lower value 0.998 | S. cerevisiae deletion strains, locus YLR258W, strain gsy2, stronger effect = lower value 1.01 | S. cerevisiae deletion strains, locus YLR262C, strain YPT6 (second series), stronger effect = lower value 0.947 | S. cerevisiae deletion strains, locus YLR268W, strain sec22, stronger effect = lower value 0.989 | S. cerevisiae deletion strains, locus YLR320W, strain mms22, stronger effect = lower value 1.01 | S. cerevisiae deletion strains, locus YLR342W, strain FKS1 (second series), stronger effect = lower value 1 | S. cerevisiae deletion strains, locus YLR342W, strain FKS1, stronger effect = lower value 1 | S. cerevisiae deletion strains, locus YLR357W, strain rsc2, stronger effect = lower value 0.991 | S. cerevisiae deletion strains, locus YLR370C, strain arc18, stronger effect = lower value 1.01 | S. cerevisiae deletion strains, locus YLR371W, strain rom2, stronger effect = lower value 1 | S. cerevisiae deletion strains, locus YLR384C, strain iki3, stronger effect = lower value 1.02 | S. cerevisiae deletion strains, locus YLR418C, strain cdc73, stronger effect = lower value 1.04 | S. cerevisiae deletion strains, locus YML016C, strain PPZ1, stronger effect = lower value 0.997 | S. cerevisiae deletion strains, locus YML032C, strain rad52, stronger effect = lower value 1.01 | S. cerevisiae deletion strains, locus YML120C, strain ndi1, stronger effect = lower value 1 | S. cerevisiae deletion strains, locus YML124C, strain tub3, stronger effect = lower value 1.01 | S. cerevisiae deletion strains, locus YMR058W, strain fet3, stronger effect = lower value 1.01 | S. cerevisiae deletion strains, locus YMR078C, strain ctf18, stronger effect = lower value 1.01 | S. cerevisiae deletion strains, locus YMR125W, strain sto1, stronger effect = lower value 1 | S. cerevisiae deletion strains, locus YMR129W, stronger effect = lower value 1.01 | S. cerevisiae deletion strains, locus YMR205C, strain PFK2, stronger effect = lower value 1 | S. cerevisiae deletion strains, locus YMR223W, strain ubp8, stronger effect = lower value 1 | S. cerevisiae deletion strains, locus YMR231W, strain pep5, stronger effect = lower value 0.973 | S. cerevisiae deletion strains, locus YMR307W, strain GAS1, stronger effect = lower value 1.05 | S. cerevisiae deletion strains, locus YNL067W, strain RPL9B, stronger effect = lower value 1.03 | S. cerevisiae deletion strains, locus YNL071W, strain lat1, stronger effect = lower value 1.01 | S. cerevisiae deletion strains, locus YNL128W, strain TEP1, stronger effect = lower value 0.995 | S. cerevisiae deletion strains, locus YNL183C, strain NPR1, stronger effect = lower value 0.927 | S. cerevisiae deletion strains, locus YNL209W, strain ssb2, stronger effect = lower value 1 | S. cerevisiae deletion strains, locus YNL233W, strain BNI4, stronger effect = lower value 0.995 | S. cerevisiae deletion strains, locus YNL248C, strain rpa49, stronger effect = lower value 1 | S. cerevisiae deletion strains, locus YNL250W, strain rad50, stronger effect = lower value 1.03 | S. cerevisiae deletion strains, locus YNL271C, strain bni1, stronger effect = lower value 1 | S. cerevisiae deletion strains, locus YNL298W, strain CLA4, stronger effect = lower value 1.02 | S. cerevisiae deletion strains, locus YNL307C, strain MCK1, stronger effect = lower value 1 | S. cerevisiae deletion strains, locus YNL322C, strain KRE1 (second series), stronger effect = lower value 0.999 | S. cerevisiae deletion strains, locus YNR049C, strain mso1, stronger effect = lower value 1.01 | S. cerevisiae deletion strains, locus YNR052C, strain pop2, stronger effect = lower value 1.01 | S. cerevisiae deletion strains, locus YOL012C, strain htz1 1.11 | S. cerevisiae deletion strains, locus YOL147C, strain pex11, stronger effect = lower value 1 | S. cerevisiae deletion strains, locus YOR001W, strain rrp6, stronger effect = lower value 1.01 | S. cerevisiae deletion strains, locus YOR061W, strain CKA2, stronger effect = lower value 0.995 | S. cerevisiae deletion strains, locus YOR069W, strain VPS5, stronger effect = lower value 1.01 | S. cerevisiae deletion strains, locus YOR070C, strain gyp1, stronger effect = lower value 1.01 | S. cerevisiae deletion strains, locus YOR080W, strain dia2, stronger effect = lower value 0.996 | S. cerevisiae deletion strains, locus YOR083W, strain WHI5, stronger effect = lower value 1 | S. cerevisiae deletion strains, locus YOR106W, strain vam3, stronger effect = lower value 1.02 | S. cerevisiae deletion strains, locus YOR136W, strain idh2, stronger effect = lower value 0.994 | S. cerevisiae deletion strains, locus YOR144C, strain elg1, stronger effect = lower value 1.01 | S. cerevisiae deletion strains, locus YOR184W, strain ser1, stronger effect = lower value 0.983 | S. cerevisiae deletion strains, locus YOR231W, strain MKK1, stronger effect = lower value 0.973 | S. cerevisiae deletion strains, locus YOR265W, strain rbl2, stronger effect = lower value 0.999 | S. cerevisiae deletion strains, locus YOR270C, strain vph1, stronger effect = lower value 1.03 | S. cerevisiae deletion strains, locus YOR290C, strain snf2, stronger effect = lower value 0.978 | S. cerevisiae deletion strains, locus YOR316C, strain cot1, stronger effect = lower value 1 | S. cerevisiae deletion strains, locus YPL051W, strain arl3, stronger effect = lower value 1 | S. cerevisiae deletion strains, locus YPL078C, strain atp4, stronger effect = lower value 1.04 | S. cerevisiae deletion strains, locus YPL106C, strain sse1, stronger effect = lower value 1.01 | S. cerevisiae deletion strains, locus YPL240C, strain hsp82, stronger effect = lower value 1 | S. cerevisiae deletion strains, locus YPL241C, strain CIN2, stronger effect = lower value 0.998 | S. cerevisiae deletion strains, locus YPL256C, strain CLN2, stronger effect = lower value 0.943 | S. cerevisiae deletion strains, locus YPR119W, strain clb2, stronger effect = lower value 1.01 | S. cerevisiae deletion strains, locus YPR141C, strain kar3, stronger effect = lower value 1.01 | S. cerevisiae deletion strains, locus YPR163C, strain tif3, stronger effect = lower value 1 | S. cerevisiae deletion strains, locus YPR167C, strain met16, stronger effect = lower value 0.995 | S. cerevisiae deletion strains, strain wtn01, stronger effect = lower value 0.993 | S. cerevisiae strains, strain wild type, stronger effect = lower value 0.978
